How the values were obtained:
Assay in all cases: log2 ratio of Biotin-Ahx-Ub-VS probe labelling (fragment/DMSO); higher = less target engagement (more negative = stronger competition), active = hit call of the paper (q ≤ 0.05, log2 ratio ≤ -1)
Conditions in all cases: compound concentration: 200 uM; treatment time: 3 h
USP34 = USP34 (UniProt Q70CQ2)
In short: (§1)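 HEK293T lysate, 495 µg per sample in Tris/CHAPS/IGEPAL buffer with protease inhibitors, was treated in triplicate with fragment at 200 µM or vehicle for 3 h and then with Biotin-Ahx-Ub-VS at 0.5 µM final for 1 h. Labelled DUBs were NeutrAvidin-enriched, digested with LysC and trypsin, and run by diaPASEF LC-MS/MS. Spectronaut label-free quantities were global-median-normalised, and values are average log2 fragment/vehicle ratios by unpaired t-test on proteins with ≥2 unique peptides.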

USP36 = target: T1, USP36 (UniProt Q9P275)
T1 sequence (whole entry): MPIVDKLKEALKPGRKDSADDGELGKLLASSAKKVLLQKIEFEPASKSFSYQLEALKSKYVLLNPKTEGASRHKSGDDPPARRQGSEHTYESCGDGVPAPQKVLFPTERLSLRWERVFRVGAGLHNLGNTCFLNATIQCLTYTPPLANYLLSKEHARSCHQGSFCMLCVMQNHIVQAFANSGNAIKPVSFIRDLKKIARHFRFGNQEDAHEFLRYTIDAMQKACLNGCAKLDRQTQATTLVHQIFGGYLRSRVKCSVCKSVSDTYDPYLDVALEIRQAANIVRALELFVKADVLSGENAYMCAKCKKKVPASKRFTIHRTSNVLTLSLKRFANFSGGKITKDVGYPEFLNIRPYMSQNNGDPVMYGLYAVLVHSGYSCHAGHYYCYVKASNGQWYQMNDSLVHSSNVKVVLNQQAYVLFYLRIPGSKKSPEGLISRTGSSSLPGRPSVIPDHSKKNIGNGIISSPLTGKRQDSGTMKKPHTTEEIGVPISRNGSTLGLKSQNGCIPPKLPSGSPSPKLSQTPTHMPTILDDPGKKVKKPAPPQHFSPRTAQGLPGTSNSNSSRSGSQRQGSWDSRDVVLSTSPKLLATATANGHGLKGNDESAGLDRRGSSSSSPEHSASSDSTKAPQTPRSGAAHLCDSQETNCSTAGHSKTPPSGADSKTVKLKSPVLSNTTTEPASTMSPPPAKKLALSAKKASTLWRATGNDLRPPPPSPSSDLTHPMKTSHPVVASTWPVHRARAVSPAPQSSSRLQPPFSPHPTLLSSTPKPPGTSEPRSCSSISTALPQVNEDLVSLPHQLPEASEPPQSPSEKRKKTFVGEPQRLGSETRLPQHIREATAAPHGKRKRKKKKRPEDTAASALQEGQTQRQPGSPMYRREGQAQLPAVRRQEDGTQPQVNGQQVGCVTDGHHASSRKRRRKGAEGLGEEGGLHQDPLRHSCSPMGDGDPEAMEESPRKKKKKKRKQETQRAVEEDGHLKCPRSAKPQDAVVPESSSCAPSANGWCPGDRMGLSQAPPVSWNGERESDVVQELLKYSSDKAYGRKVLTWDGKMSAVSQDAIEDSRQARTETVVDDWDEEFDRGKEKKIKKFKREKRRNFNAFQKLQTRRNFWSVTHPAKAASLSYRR
In short: as §1

USP38 = target: T2, USP38 (UniProt Q8NB14)
T2 sequence (whole entry): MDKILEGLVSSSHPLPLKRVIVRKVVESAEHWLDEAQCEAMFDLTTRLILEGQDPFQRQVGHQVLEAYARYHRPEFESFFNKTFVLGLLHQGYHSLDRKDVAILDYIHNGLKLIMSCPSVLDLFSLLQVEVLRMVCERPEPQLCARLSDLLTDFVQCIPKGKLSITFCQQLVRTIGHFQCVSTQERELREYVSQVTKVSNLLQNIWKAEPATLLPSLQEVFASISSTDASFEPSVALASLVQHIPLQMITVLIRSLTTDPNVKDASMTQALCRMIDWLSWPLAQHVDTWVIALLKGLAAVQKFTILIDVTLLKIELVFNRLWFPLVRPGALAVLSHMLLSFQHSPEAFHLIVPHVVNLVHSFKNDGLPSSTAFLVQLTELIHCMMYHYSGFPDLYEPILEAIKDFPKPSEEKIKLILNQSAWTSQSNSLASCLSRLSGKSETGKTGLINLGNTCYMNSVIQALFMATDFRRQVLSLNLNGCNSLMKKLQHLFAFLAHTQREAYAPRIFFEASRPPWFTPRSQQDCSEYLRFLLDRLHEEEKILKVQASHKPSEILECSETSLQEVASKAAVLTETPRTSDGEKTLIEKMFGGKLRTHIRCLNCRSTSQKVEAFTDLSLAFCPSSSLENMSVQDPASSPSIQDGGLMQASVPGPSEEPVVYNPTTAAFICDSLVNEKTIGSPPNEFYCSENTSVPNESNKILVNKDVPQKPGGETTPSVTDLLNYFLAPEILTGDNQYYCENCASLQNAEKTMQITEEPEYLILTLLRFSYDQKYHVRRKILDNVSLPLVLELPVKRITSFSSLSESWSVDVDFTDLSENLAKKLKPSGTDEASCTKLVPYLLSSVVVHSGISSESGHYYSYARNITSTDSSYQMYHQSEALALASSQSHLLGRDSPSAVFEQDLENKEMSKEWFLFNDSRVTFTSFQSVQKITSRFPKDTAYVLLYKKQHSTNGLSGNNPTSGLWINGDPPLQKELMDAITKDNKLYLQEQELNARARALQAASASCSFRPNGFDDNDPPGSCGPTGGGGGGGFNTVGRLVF
In short: as §1

USP39 = target: T3, USP39 (UniProt Q53GS9)
T3 sequence (whole entry): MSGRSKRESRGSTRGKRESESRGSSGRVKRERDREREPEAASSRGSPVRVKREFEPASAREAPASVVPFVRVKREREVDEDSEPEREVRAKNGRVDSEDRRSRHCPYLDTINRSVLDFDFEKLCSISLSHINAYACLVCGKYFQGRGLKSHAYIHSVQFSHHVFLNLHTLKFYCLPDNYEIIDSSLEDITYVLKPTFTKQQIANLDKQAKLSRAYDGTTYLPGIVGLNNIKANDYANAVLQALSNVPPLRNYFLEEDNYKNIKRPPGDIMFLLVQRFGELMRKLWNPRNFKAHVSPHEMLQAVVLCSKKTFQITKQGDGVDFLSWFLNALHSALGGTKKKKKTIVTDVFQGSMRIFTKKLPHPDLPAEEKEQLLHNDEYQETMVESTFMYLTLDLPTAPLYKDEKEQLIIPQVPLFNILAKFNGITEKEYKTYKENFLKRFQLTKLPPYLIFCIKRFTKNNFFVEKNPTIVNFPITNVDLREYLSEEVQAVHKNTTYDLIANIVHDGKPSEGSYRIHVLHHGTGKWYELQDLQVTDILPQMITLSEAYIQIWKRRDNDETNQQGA
In short: as §1

USP4 = target: T4, USP4 (UniProt Q13107)
T4 sequence (whole entry): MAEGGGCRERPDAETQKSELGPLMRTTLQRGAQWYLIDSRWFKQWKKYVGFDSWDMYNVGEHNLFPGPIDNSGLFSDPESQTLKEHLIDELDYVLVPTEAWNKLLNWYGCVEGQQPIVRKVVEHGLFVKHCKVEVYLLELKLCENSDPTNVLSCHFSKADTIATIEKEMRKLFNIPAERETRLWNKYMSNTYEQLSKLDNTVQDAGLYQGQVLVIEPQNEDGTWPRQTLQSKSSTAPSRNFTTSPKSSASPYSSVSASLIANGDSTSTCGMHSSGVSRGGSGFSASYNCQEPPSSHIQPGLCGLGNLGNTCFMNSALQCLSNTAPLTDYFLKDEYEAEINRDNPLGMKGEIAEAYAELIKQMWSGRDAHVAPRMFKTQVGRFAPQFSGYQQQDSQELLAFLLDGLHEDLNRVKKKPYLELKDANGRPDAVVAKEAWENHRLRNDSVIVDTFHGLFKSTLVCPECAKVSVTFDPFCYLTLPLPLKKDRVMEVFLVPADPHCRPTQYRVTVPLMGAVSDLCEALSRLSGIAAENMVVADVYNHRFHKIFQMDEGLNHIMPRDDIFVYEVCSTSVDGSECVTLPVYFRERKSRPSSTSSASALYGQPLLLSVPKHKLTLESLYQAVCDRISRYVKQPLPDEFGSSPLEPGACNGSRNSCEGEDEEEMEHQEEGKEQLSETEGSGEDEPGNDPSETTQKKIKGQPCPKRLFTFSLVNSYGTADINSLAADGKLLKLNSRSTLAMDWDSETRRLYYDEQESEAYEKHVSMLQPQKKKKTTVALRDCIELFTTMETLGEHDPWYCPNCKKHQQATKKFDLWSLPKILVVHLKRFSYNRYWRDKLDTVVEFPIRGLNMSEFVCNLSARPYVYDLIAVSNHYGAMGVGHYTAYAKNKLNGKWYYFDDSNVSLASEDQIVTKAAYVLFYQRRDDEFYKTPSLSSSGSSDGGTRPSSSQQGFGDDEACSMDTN
In short: as §1

Measured: log2 ratio of Biotin-Ahx-Ub-VS probe labelling

Chain of USP34 (Q70CQ2 whole entry, the tested form may be a part): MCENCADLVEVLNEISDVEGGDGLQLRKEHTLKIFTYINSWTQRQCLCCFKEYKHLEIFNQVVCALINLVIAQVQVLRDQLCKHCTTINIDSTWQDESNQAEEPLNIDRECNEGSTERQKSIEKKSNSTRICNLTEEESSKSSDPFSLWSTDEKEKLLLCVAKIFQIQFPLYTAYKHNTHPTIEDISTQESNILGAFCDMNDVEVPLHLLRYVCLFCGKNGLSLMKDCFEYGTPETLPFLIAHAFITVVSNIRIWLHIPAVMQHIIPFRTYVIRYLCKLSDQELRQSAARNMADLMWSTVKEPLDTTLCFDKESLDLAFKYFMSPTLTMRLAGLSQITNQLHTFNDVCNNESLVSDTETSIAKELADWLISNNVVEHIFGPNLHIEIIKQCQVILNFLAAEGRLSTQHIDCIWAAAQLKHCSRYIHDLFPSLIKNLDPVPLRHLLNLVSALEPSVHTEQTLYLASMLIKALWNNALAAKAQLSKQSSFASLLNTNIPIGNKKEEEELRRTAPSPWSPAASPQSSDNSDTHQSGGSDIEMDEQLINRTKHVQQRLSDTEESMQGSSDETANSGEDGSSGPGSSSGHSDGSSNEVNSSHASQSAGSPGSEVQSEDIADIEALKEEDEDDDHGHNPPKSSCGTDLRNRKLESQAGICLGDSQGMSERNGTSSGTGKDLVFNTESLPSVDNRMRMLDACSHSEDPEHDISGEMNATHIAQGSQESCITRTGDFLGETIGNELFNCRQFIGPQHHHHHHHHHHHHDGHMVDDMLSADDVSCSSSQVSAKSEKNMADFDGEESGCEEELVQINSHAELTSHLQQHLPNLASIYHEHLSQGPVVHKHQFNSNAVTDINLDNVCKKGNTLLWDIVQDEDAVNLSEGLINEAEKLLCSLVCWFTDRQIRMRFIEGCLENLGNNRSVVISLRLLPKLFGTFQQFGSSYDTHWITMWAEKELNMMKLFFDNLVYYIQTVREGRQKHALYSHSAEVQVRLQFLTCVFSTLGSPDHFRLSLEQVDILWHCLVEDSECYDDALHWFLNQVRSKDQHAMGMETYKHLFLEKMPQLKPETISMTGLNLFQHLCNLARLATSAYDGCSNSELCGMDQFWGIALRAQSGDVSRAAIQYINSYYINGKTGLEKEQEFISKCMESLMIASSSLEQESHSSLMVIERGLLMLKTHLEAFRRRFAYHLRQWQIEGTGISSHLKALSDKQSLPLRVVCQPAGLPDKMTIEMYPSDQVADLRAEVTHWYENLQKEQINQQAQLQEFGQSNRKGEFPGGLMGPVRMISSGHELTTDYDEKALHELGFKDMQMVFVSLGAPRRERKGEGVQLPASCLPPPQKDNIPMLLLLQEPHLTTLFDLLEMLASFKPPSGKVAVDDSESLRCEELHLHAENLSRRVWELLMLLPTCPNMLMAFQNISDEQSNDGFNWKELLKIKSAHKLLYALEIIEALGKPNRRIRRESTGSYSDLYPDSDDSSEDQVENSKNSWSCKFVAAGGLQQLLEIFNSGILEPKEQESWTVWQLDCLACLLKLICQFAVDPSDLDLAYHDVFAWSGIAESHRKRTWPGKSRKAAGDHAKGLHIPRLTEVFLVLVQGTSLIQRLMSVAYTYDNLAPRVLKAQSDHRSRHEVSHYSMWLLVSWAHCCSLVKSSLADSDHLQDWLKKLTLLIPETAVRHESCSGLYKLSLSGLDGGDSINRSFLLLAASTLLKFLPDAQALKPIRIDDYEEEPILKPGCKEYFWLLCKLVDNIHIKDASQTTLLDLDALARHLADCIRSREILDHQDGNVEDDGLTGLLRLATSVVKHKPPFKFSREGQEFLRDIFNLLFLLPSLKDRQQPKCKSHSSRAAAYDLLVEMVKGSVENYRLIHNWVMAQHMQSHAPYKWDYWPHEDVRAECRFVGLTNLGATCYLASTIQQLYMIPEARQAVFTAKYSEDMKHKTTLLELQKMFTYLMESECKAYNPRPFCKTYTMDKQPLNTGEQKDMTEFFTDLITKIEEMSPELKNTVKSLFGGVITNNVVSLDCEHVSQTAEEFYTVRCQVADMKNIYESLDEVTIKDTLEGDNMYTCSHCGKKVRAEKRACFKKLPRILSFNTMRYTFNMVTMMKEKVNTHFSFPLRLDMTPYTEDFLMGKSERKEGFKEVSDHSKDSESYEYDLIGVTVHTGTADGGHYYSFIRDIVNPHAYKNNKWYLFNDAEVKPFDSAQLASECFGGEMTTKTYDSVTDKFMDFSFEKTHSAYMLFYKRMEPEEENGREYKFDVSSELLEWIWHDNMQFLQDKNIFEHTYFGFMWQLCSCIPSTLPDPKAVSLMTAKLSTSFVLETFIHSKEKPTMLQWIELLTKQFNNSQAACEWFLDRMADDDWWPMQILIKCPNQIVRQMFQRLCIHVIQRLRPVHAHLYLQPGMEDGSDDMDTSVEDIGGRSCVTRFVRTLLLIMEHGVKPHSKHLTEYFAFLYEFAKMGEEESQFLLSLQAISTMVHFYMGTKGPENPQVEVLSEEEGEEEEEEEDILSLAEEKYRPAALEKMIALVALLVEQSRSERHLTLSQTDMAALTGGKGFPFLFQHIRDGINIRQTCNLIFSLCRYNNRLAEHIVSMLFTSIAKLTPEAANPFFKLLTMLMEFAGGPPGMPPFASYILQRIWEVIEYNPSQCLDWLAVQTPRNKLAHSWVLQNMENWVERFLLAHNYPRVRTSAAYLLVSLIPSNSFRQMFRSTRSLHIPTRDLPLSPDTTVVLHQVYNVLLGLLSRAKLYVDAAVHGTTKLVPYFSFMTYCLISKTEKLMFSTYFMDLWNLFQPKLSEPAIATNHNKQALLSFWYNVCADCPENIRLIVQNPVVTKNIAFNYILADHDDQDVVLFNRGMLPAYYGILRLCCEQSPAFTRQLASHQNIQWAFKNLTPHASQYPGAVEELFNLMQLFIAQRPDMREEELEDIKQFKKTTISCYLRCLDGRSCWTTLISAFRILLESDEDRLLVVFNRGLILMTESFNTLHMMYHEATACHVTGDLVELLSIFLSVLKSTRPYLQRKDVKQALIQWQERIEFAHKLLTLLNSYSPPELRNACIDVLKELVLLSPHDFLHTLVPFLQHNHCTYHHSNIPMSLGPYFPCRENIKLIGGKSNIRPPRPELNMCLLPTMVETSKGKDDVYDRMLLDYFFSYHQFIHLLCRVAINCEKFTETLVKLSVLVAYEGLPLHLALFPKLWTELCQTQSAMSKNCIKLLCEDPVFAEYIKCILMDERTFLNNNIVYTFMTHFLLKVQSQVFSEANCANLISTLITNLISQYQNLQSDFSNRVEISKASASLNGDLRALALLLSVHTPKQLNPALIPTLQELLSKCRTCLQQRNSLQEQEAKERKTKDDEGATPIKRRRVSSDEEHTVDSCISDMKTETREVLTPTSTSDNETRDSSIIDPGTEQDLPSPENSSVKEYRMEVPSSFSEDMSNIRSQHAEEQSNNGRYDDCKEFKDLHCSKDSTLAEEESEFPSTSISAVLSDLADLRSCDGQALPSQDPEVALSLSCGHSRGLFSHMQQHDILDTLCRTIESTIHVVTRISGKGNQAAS

Cl.O=C(CCl)N1CCCC(c2ncc[nH]2)C1 (stereo not given)
inactive: USP34 0.00166 | USP36 0.0764 | USP38 -0.0133 | USP39 0.00979 | USP4 0.124

Reference: the supplement of paper PMC11732987, “Enantioselective OTUD7B fragment discovery through chemoproteomics screening and high-throughput optimisation” (Communications Chemistry, 2025)
